# Measured values published in article PMC5540273 (PLoS ONE, 2017).
# Key:
# Conditions in all cases: concentration: 1 μM, replicates: in singlicate; n = 1
# CAMKK2 = system: CAMKK2
# CASK = system: CASK
# CDC2L1 = system: T1, CDC2L1
# T1 construct: gene CDK11B
# CDC2L2 = system: CDC2L2
# CDC2L5 = system: T2, CDC2L5
# T2 construct: gene CDK13
# CDK11 = system: T3, CDK11
# T3 construct: gene CDK19
# CDK2 = system: CDK2
# CDK3 = system: CDK3
# CDK4-cyclinD1 = system: CDK4-cyclinD1
# CDK4-cyclinD3 = system: CDK4-cyclinD3
# CDK4 = system: CDK4
# CDK5 = system: CDK5
# CDK7 = system: CDK7
# CDK8 = system: CDK8
# CDK9 = system: CDK9
# CDKL1 = system: CDKL1
# CDKL2 = system: CDKL2
# CDKL3 = system: CDKL3
# CDKL5 = system: CDKL5
# CHEK1 = system: CHEK1
# 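Also: KINOMEscan kinase panel screen.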
SMILES,%Inh (CAMKK2) [%],%Inh (CASK) [%],%Inh (CDC2L1) [%],%Inh (CDC2L2) [%],%Inh (CDC2L5) [%],%Inh (CDK11) [%],%Inh (CDK2) [%],%Inh (CDK3) [%],%Inh (CDK4-cyclinD1) [%],%Inh (CDK4-cyclinD3) [%],%Inh (CDK4) [%],%Inh (CDK5) [%],%Inh (CDK7) [%],%Inh (CDK8) [%],%Inh (CDK9) [%],%Inh (CDKL1) [%],%Inh (CDKL2) [%],%Inh (CDKL3) [%],%Inh (CDKL5) [%],%Inh (CHEK1) [%]
COc1ccc(Nc2nccc(NCCNC(=O)Nc3ccccc3F)n2)cc1 [GSK1379901],0,9,5,20,0,12,0,16,0,9,0,0,0,0,1,4,9,0,3,0
COc1cc2nccc(Nc3ccc(NC(=O)c4ccc(C)cc4)c(O)c3)c2cc1OC.Cl [GW440132],32,2,0,3,0,5,0,9,0,0,35,0,75,33,0,4,13,0,0,0
Cc1ccc(C(=O)Nc2ccc(Nc3ccnc4cc(-c5ccccn5)ccc34)cc2O)cc1.Cl [GW440146],0,3,0,11,0,0,0,5,16,0,32,0,0,23,0,0,18,0,2,0
Cc1c(O)cccc1Nc1ccnc2ccc(C(F)(F)F)cc12.Cl [GW466413],3,0,0,0,0,17,0,0,0,0,33,0,0,18,0,0,5,0,0,0
Cc1ccc(-c2cc(-c3c[nH]nc3-c3ccccn3)ccn2)cc1 [GW684088],26,0,0,17,0,16,0,0,28,0,43,0,9,52,5,0,28,0,0,12
COC(=O)c1c(-c2ccccc2)c2cc(C(=O)O)ccc2c(=O)n1Cc1ccccc1,0,18,0,3,40,0,0,0,0,0,0,0,0,13,0,0,6,4,21,0
CCCc1ccc(S(=O)(=O)NC2CCN(c3ccnc(Nc4ccc(F)cc4)n3)C2)cc1 (stereo not drawn) [GSK1379715],0,4,0,0,98.6,5,0,22,0,0,0,0,0,0,0,13,38,0,0,6
O=C(Nc1ccc2c(c1)OCO2)NC1CCN(c2ccnc(Nc3ccc(F)cc3)n2)C1 (stereo not drawn) [GSK1379724],3,21,0,0,0,40,0,8,0,0,0,0,0,33,0,0,49,0,3,0
COc1ccc(Nc2nccc(-c3cccc(NC(=O)c4cc5cc(F)ccc5[nH]4)c3)n2)cc1 [GSK1229782],29,14,4,24,0,24,17,20,17,0,48,1,4,56,0,12,30,0,0,0
